Experimental findings from PubChem BioAssay (NCATS) are described below.

Assay [1] can be described thus: NS1 protein of Zika virus - qHTS assay to identify small molecule inhibitors in human HEK 293 cells (AID 1347053). Also: series mostly up to about 46 µM; nearly all actives have a fitted effect of over 55% in size. The method in brief: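 Inhibition of NS1 expression was scored in HEK 293 cells given compound 1 h ahead of MR766 virus (MOI = 0.5). Following 24 h at 37 C, two anti-NS1 antibodies generated a TR-FRET signal, scaled between uninfected and infected controls.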
In general terms: Quantitative high-throughput screening tests each substance at several concentrations.

Assay [2] deals with T1, Tyrosine-protein phosphatase non-receptor type substrate 1 (Homo sapiens) + Leukocyte surface antigen CD47 (Homo sapiens) (UniProt P78324+Q08722). Briefly: CD47-SIRPalpha protein protein interaction - LANCE assay qHTS validation (AID 1347057; active = well fitted curve in the direction sought with a large enough effect in the signal ratio, with a control signal flat, not every such curve was filed as active; the % refers to the signal ratio; also: series mostly up to about 38 µM). Summed up:
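First, His-tagged CD47 and Eu-labelled anti-His antibody met the compound for 30 min; next, site-specifically biotinylated SIRPalpha was added for 30 min; finally streptavidin-APC was added before reading the TR-FRET ratio.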

Assay [3] has as its target T1, Tyrosine-protein phosphatase non-receptor type substrate 1 (Homo sapiens) + Leukocyte surface antigen CD47 (Homo sapiens). The assay can be described thus: CD47-SIRPalpha protein protein interaction - HTRF assay qHTS validation (AID 1347058; active = well fitted curve in the direction sought with a large enough effect in the signal ratio, not every such curve was filed as active; the % refers to the signal ratio; also: series mostly up to about 38 µM). Summed up:
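TR-FRET read (Ch1/Ch2 ratio) of soluble extracellular CD47 and Avi-biotinylated SIRPalpha domains in PBS pH 7.4 with 0.05% IGEPAL; 7-point compound titration. Sequential 30 min room-temperature steps; non-biotinylated SIRPalpha as control inhibitor.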
Background: In TR-FRET formats the signal depends on donor and acceptor labels being close together.

For assay [4] the target is unchanged. The assay can be described thus: CD47-SIRPalpha protein protein interaction - Alpha assay qHTS validation (AID 1347059).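 Also: bead proximity luminescence from CD47 binding SIRPalpha after compound preincubation with SIRPalpha.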 Summed up: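 Soluble extracellular domains: Avi-tag biotinylated SIRPalpha (25 nM) preincubated 30 min RT with compound, then 6His-CD47 (12.5 nM) 30 min; Ni-NTA acceptor and streptavidin donor beads (10 ug/mL) 30 min, AlphaScreen read. PBS pH 7.4, 0.05% IGEPAL.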

For assay [5], the target named is Parathyroid hormone/parathyroid hormone-related peptide receptor (Homo sapiens) (UniProt Q03431). Briefly: qHTS for PTHR1 Agonists: Optimization Screen against the NCGC LOPAC library (AID 1347079).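 Also: GloSensor cAMP luminescence in HEK-293 GP2 cells expressing human PTHR1 with IBMX.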 The method in brief:
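Agonist readout: GloSensor cAMP luminescence, read after 15 min at room temperature. HEK-293-derived GP2 line carries PTHR1; compounds tested as a titration for 1 hr at 37C in presence of IBMX. M-PTH (1-15) served as control.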

The target in assay [6] is N-terminal Xaa-Pro-Lys N-methyltransferase 1 (Homo sapiens) (UniProt Q9BV86). The assay can be described thus: qHTS Assay for Inhibitors of N-terminal methyltransferase 1 (NTMT1): LOPAC validation of the NTMT1 SAHH-coupled ThioGlo3 Assay (AID 1347143). Also: nearly all actives have a fitted effect of over 70% in size. Also: potency is read from the fitted curve at half-maximal effect. The method in brief:
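Fluorescence read-out (excitation 340nm, emission 450nm) of SAH-derived thiol, measured via SAHH coupling and ThioGlo3, taken immediately and after a 30 min room-temperature reaction, then normalized to the background read. Enzyme: NTMT1 at 125nM; cofactor SAM 100uM in the added reagent.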

For assay [7], the system named is Zika virus NS2B-NS3 protease (unlinked). Briefly: Optimization of GU AMC qHTS for Zika virus inhibitors: Unlinked NS2B-NS3 protease assay (AID 1347151). Also: series mostly up to about 52 µM; nearly all actives have a fitted effect of over 80% in size. The method in brief:
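Percent inhibition is derived from the 15-min change in AMC fluorescence, normalized against no-inhibitor and no-enzyme controls, then fitted to a 4-parameter Hill curve. Aprotinin was the intraplate control.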

Assay [8] has as its target Furin (Homo sapiens) (UniProt P09958). Briefly: Furin counterscreen qHTS for Zika virus inhibitors (AID 1347149). Also: nearly all actives have a fitted effect of over 70% in size. Also: potency is read from the fitted curve at half-maximal effect. The method in brief: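 Fluorogenic cleavage of BOC-RVRR-AMC (2 microM final, Km ~15 µM) was monitored (ex 340, em 450 nm) at 37C after 15 min RT preincubation of 5 nM furin with compounds in HEPES pH 7.0 buffer with CaCl2 and Triton X-100. Percent inhibition was fitted to a 4-parameter Hill curve.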
On the technique in general: A counterscreen serves to expose hits that act by an unwanted route or on another target.

The test system of assay [9] is Zika virus NS2B-NS3 protease (linked construct). The assay can be described thus: Confirmatory screen NINDS AMC qHTS for Zika virus inhibitors (AID 1347152). Also: nearly all actives have a fitted effect of over 70% in size. Also: potency is read from the fitted curve at half-maximal effect. The method in brief:
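In this dose-response qHTS, AMC release from 10 microM Bz-Nle-KRR-AMC by 1 nM linked protease is measured over 15 minutes (about 20% conversion) at pH 8.0. Percent inhibition is fitted to a 4-parameter Hill curve.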

In assay [10] the test system is Zika virus NS2B-NS3 protease (unlinked complex). The assay can be described thus: Confirmatory screen GU AMC qHTS for Zika virus inhibitors (AID 1347153). Also: nearly all actives have a fitted effect of over 70% in size.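 As to Potency: enzyme at 25 nM with substrate at 10 µM below its Km of 18.3 µM; potency is read from the fitted curve at half-maximal effect.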 The method in brief:
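Compounds were preincubated 15 min at room temperature with 25 nM noncovalent NS2B-NS3 protease at pH 8.0; AMC substrate added at 10 microM and 15-min fluorescence gain (340/450 nm) converted to percent inhibition, fitted 4-parameter.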

Molecules are shown by their SMILES. Records with an inconclusive call do not appear. Active and inactive are the calls of the source. Unless noted, calls follow the shape of the dose curve; as a rule, active = well fitted curve in the direction sought with a large enough effect; inconclusive = small, poorly fitted or top-dose-only effect, or another doubt; inactive = no such curve, though single readings can be large; an effect the other way counts as inactive or inconclusive. Residues, ends and D or L forms follow the SMILES beside them. *: point of attachment. Cbz = O=C(OCc1ccccc1)*

T1 sequence (P78324 whole entry, looked up): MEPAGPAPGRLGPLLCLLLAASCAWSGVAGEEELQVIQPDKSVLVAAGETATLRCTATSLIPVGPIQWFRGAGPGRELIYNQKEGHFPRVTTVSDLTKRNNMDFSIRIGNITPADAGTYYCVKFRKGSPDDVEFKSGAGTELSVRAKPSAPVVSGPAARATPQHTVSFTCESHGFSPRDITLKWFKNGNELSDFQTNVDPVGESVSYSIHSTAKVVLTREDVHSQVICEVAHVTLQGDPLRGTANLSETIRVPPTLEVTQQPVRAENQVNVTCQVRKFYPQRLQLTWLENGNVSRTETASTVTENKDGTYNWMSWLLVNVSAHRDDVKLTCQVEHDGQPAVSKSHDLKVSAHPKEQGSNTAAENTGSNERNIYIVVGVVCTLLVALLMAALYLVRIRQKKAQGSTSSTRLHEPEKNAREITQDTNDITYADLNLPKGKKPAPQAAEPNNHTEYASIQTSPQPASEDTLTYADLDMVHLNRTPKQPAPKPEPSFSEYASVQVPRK
T1 sequence (Q08722 whole entry, looked up): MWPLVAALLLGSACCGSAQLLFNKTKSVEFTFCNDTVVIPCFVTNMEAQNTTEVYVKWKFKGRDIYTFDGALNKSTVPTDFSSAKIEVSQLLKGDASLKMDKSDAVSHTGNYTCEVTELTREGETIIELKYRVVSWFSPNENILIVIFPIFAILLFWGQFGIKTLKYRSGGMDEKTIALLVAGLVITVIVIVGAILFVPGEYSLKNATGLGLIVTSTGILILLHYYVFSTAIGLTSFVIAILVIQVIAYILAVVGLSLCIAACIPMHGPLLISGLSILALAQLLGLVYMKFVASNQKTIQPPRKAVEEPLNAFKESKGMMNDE
Sequence of N-terminal Xaa-Pro-Lys N-methyltransferase 1 (Homo sapiens) (Q9BV86 whole entry, looked up): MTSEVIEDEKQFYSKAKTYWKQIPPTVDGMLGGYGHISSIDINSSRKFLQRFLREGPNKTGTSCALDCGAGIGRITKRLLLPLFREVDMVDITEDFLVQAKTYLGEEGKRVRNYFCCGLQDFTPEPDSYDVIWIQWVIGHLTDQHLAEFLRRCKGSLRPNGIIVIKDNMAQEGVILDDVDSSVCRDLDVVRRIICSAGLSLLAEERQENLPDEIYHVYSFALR
Sequence of Furin (Homo sapiens) (P09958 whole entry, looked up): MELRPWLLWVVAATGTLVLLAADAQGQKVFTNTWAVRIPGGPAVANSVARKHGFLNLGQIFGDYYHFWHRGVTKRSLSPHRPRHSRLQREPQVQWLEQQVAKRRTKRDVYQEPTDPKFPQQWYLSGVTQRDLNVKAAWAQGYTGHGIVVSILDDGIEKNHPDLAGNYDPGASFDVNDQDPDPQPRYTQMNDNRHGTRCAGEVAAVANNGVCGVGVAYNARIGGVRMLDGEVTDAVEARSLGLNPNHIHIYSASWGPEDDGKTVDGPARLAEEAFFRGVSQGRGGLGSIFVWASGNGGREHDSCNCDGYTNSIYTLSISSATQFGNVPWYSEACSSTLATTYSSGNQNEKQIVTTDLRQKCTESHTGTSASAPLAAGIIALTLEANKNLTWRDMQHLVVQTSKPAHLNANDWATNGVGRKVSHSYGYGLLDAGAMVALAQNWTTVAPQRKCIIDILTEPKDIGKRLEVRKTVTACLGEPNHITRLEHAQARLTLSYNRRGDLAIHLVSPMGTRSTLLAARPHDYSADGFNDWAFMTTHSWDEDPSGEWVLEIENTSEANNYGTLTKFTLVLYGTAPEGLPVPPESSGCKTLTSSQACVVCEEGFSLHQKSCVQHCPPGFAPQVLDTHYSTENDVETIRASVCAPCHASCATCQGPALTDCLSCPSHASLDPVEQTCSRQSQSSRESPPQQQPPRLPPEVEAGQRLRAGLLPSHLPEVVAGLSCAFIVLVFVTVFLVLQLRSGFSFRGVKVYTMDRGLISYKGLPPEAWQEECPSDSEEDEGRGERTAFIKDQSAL
Sequence of Parathyroid hormone/parathyroid hormone-related peptide receptor (Homo sapiens) (Q03431 whole entry, looked up): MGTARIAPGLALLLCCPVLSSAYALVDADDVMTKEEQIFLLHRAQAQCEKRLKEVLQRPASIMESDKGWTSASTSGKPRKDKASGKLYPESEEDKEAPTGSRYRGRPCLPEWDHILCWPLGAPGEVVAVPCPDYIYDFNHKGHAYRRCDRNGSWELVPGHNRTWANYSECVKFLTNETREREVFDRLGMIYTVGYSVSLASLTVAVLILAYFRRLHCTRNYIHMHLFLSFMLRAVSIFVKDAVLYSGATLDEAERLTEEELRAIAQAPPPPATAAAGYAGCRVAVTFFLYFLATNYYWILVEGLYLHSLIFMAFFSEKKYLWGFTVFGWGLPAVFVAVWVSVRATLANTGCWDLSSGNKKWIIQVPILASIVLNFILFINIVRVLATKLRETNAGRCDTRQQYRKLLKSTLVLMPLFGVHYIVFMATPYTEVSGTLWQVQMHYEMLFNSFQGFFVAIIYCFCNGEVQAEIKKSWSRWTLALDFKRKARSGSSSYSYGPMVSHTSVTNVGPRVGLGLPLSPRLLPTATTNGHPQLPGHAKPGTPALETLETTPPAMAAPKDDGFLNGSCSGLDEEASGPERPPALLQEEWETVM

Take `O[Si](CCCN1CCCCC1)(c1ccc(F)cc1)C1CCCCC1` (configuration not stated): the Potency result in assay [1], in assay [2], in assay [4], in [5], in assay [6] and in [7] was “inactive” in each case. In addition, the result in assay [3] was inactive.
`NC(N)=NC(N)=Nc1ccccc1`: the Potency result in assay [1], in assay [2], in assay [4], in assay [5], in [6] and in [7] was “inactive” each time. Besides, the outcome in [3] was inactive.
In the case of `C=CC[C@H](N)C(=O)O`, the Potency result in assay [1], in [2], in assay [4], in assay [5], in [6] and in assay [7] was “inactive” throughout. For the same compound, the outcome in [3] was inactive.
With `C[C@](Cc1ccc(O)c(O)c1)(NN)C(=O)O`, the Potency entry in [1], in assay [2], in assay [4], in assay [5] and in assay [7] was “inactive” in each case. In addition, the outcome in assay [3] was inactive. Also, the Potency in assay [6] was 39.8 µM (active).
As for `OC[C@H]1O[C@H](n2cnc3c(N[C@H]4CCC[C@@H]4O)ncnc32)[C@H](O)[C@@H]1O`, the Potency result in assay [1], in assay [2], in assay [4], in [5], in [6] and in assay [7] was “inactive” in each case. In assay [3], the outcome was inactive.
Consider `C/C(=C\c1ccc(C(=O)O)cc1)c1ccc2c(c1)C(C)(C)CCC2(C)C`, for which the Potency result in assay [1], in assay [2], in assay [4] and in [5] was “inactive” in each case. For the same compound, the result in assay [3] was inactive. The Potency in assay [8] was 21.5 µM (active); in assay [9], 24.1 µM (active); in assay [10], 24.1 µM (active).
`CC(=O)SC1CC2=CC(=O)CC[C@]2(C)C2CC[C@@]3(C)C(CC[C@@]34CCC(=O)O4)C12` (some centres not stated): the Potency result in [1], in assay [2], in assay [4], in assay [5], in assay [6] and in [7] was “inactive” in each case. Moreover, in assay [3], the result was inactive.
As for `Nc1nc2c(nc(Br)n2C2OC3COP(=O)(O)O[C@@H]3C2O)c(=O)[nH]1` (some centres not stated), the Potency entry in assay [1], in assay [2], in [4], in [5], in assay [6] and in assay [7] was “inactive” each time. For the same compound, in assay [3], the result was inactive.
As to `CN(C)CCCc1cc(C(=O)Nc2ccc(-c3ccncc3)cc2)ccc1O`, the Potency result in assay [1], in assay [2], in assay [4], in [5] and in assay [7] was “inactive” in each case. The result in [3] was inactive.
Regarding `Cn1ccnc1`, the Potency result in [1], in [2], in assay [4], in assay [5], in assay [6] and in assay [7] was “inactive” throughout. In assay [3], the result was inactive.
`c1ccc2c(c1)CC(N1CCN(c3cccc4c3OCCO4)CC1)C2`: the Potency result in assay [1], in assay [2], in assay [4], in assay [5], in assay [6] and in assay [7] was “inactive” each time. Besides, in assay [3], the outcome was inactive.
On to `CC(C)(C)NCC(O)COc1cccc2[nH]c(=O)[nH]c12` (configuration not stated), for which the Potency entry in assay [1], in assay [2], in assay [4], in [5], in assay [6] and in assay [7] was “inactive” throughout. Also, the outcome in assay [3] was inactive.
For the compound `NC1(C(=O)O)CC1`, the Potency result in [1], in assay [2], in [4], in assay [5], in [6] and in [7] was “inactive” each time. For the same compound, the outcome in assay [3] was inactive.
For the compound `CC(C)[C@H](NC(=O)OCc1ccccc1)C(=O)N[C@H](C=O)Cc1ccccc1` (Cbz-Val-Phe-aldehyde), the Potency entry in [1], in [2], in assay [4], in assay [5], in assay [6] and in assay [7] was “inactive” throughout. Also, the outcome in assay [3] was inactive.
As to `CCCc1c(OCCCOc2ccc(OCC(=O)O)cc2)ccc(C(C)=O)c1O`, the Potency entry in assay [1], in assay [2], in assay [4], in assay [5] and in [8] was “inactive” each time. The outcome in [3] was inactive.
On to `COc1ccccc1N1CCN(CCCNc2c(C)c(=O)n(C)c(=O)n2C)CC1`, for which the Potency result in assay [1], in assay [2], in [4], in assay [5], in assay [8] and in assay [9] was “inactive” throughout. In addition, the Potency result in [10] is “inactive”. The outcome in [3] was inactive.
